The record followed here is PubChem BioAssay AID372 (MTDP, 2006).

The campaign covered roughly 100,000 compounds. About 770 (0.77%) were called active. Shown is part of a subset that was picked to be rich in actives. Values without a mark were called inactive. Rule as the data show it: active = inhibition above about 50%; inactive = the rest.

In the assay the target is Gag-Pol polyprotein (Human immunodeficiency virus type 1 group M subtype B (isolate HXB2)) (UniProt P04585). In words: RNase H inhibition, HIV 1 Gag Pol polyprotein, FRET biochemical assay, screening (AID 372). As to conditions: HIV-1 RT RNase H, FRET RNA/DNA substrate fluorescence; at 10 µM; active compounds read high.
As usually defined, the inhibition is the change of the read-out against control, counted positive when it falls. Consider `COc1ccc(-c2cc(C(F)(F)F)n3nc(C(=O)NC(C)C)c(Cl)c3n2)cc1OC`, for which the inhibition was 7%.
As for `Cc1ccc(OCC(=O)Nc2cccc(-c3nc4cc(Cl)ccc4o3)c2C)c(C)c1`, the figure is 27%; as for `COc1cc(C=C2C(=O)c3ccccc3C2=O)ccc1OCc1ccc(F)cc1`, 7%; as for `Cc1ccc(N=Cc2c(O)n(Cc3ccccc3)c(=O)[nH]c2=O)cc1`, 46%.
For the compound `Cc1nn(C(=O)C(C)N2C(=O)c3ccccc3C2=O)c(C)c1Br` (centres undefined), the inhibition was 41%.
In the case of `CCOc1ccc(C(=O)Nc2ccc([N+](=O)[O-])cc2OC)cc1Cl`, the inhibition is 14%.
For `NNC(=O)CN1C(c2ccccc2)=Nc2ccc(Br)cc2C1c1ccccc1` (centres undefined), the inhibition is 15%.
`CC(C)(C)C1=CC(C(C)(C)C)=C([N+](=O)[O-])C(=O)C1=O`: the inhibition was 6%.
With `COc1cc2ccccc2cc1C(=O)NC(=S)Nc1cccc(-c2nc3ccccc3s2)c1C`, the inhibition was 15%.
`O=C(Nc1ccc(-c2cc3ccccc3oc2=O)cc1)c1cccc(F)c1`: the inhibition was 58% (active).
With `Cc1cccc(C)c1OCCOc1ccccc1/C=C1\SC(=S)N(C)C1=O`, the inhibition is 13%.
`C=CCN(c1ccccc1C(=O)O)S(=O)(=O)/C=C/c1ccccc1`: the inhibition is 6%.
In the case of `O=C(COc1ccccc1Br)N/N=C/c1ccccc1`, the inhibition is 3%.
`COc1cccc(/C=C2/SC(=O)N(CNc3ccc(I)cc3)C2=O)c1`: the inhibition is 51% (active).
Regarding `Clc1cccc(-c2ccc(/C=N/Nc3nc4ccccc4s3)o2)c1`, the inhibition is 4%.
For the compound `O=C(N/N=C/c1ccc(O)cc1O)c1cc(Br)cc(Br)c1O`, the inhibition is 12%.
Regarding `COc1cccc(C(=O)N2c3cc(OC)ccc3-c3c(ssc3=S)C2(C)C)c1`, the inhibition is 54% (active).
On to `CCOc1ccc(N(CC(=O)NCCSCc2ccc(Cl)cc2)S(C)(=O)=O)cc1`, for which the inhibition was 22%.
For `O=C(COc1ccc(Cl)cc1)Nc1ccc2oc(-c3ccccc3)nc2c1`, the inhibition is 16%.
As to `Cc1nc2ccccn2c1-c1csc(Nc2ccc([N+](=O)[O-])cc2)n1`, the inhibition is 14%.
With `CC(=O)c1ccc(NC(=O)c2ccccc2Cl)cc1`, the inhibition is 2%.
Consider `CCOC(=O)c1c(NC(=S)Nc2ccccc2)sc2c1CCCCC2`, for which the inhibition was 28%.
On to `O=C1NC(=S)N(c2ccccc2F)C(=O)/C1=C/c1ccc(-c2ccc(Cl)cc2)o1`, for which the inhibition is 14%.
The result for `COc1ccc(/C=C2\SC(N)=NC2=O)cc1OC(=O)c1cccc2ccccc12` reads 53% (active); that for `OCCNCCCOc1cc(Cl)ccc1Cl`, 8%.
Turning to `CCOc1cc(C(=O)Nc2ccc(-c3nc4ccc(C)cc4o3)cc2)cc(OCC)c1OCC`, the inhibition was 10%.
Regarding `Cc1cc(C)c(C#N)c(SCC(=O)Nc2ccc(Cl)cc2)n1`, the inhibition is 1%.
In the case of `Cc1ccc(-n2c(C)cc(C=C3C(=O)NC(=S)NC3=O)c2C)cc1C`, the inhibition was 19%.
Turning to `CCN(CC)c1ccc(C(NC(C)=O)NC(C)=O)cc1`, the inhibition was 0%.
For the compound `O=C(Nc1ccc(F)c(Cl)c1)c1ccncc1`, the inhibition is 7%.
For the compound `O=C(CCCN1C(=O)c2cccc3cccc(c23)C1=O)OCc1ccc2c(c1)OCO2`, the inhibition is 31%.
With `CCOc1ccc(C(=O)NC(=S)Nc2ccc(-c3nc4ccc(C)cc4o3)cc2)cc1Cl`, the inhibition is 56% (active).
As for `CS(=O)(=O)N(Cc1ccc(C(=O)Nc2cccc(C(F)(F)F)c2)cc1)c1ccccc1`, the inhibition was 58% (active).
In the case of `N=C1S/C(=C\c2ccc(-c3ccc(F)cc3)o2)C(=O)N1c1ccc2c(c1)OCO2`, the inhibition was 52% (active).
On to `COc1ccc(C2C(C#N)=C(N)OC3=C2C(=O)CC(c2ccccc2)C3)cc1C` (centres undefined), for which the inhibition was 9%.
Take `O=C(NC(=S)Nc1cccc(-c2nc3cc(Cl)cc(Cl)c3o2)c1)c1ccc(Cl)cc1`: the inhibition is 11%.
On to `Brc1ccc(N2COc3ccc4ccccc4c3C2)cc1`, for which the inhibition is 18%.
The result for `O=C(COc1ccc(Cl)cc1Cl)Nc1ccc(-c2ccccc2)cc1` reads 7%; that for `O=C1NC(=O)N(c2ccccc2)C(=O)/C1=C/c1cccn1-c1ccc(Br)cc1`, 29%; that for `Cc1cc(/C=N/NC(N)=S)c(C)n1-c1cccc([N+](=O)[O-])c1`, 52% (active).
Take `CCCCOC(=O)c1cccc(-c2ccc(/C=C3\C(=O)N(c4ccc(S(N)(=O)=O)cc4)N=C3C)o2)c1`: the inhibition was 39%.
For `COc1ccc(C2CC(=O)C3=C(C2)NC(C)=C(C(=O)OCC(C)C)C3c2ccc(OC)c(OC)c2)cc1` (centres undefined), the inhibition was 8%.
For `O=C(c1ccccc1)c1cc(Cl)cc2c1NC(C(=O)O)C1CC=CC21` (centres undefined), the inhibition is 30%.
As to `COc1ccc(Cl)cc1C(=O)Nc1sc(C)c(C)c1C#N`, the inhibition is 74% (active).
As for `CSc1nc(SC)c2c3c(sc2n1)CN(C)CC3`, the inhibition is 0%.
Consider `CC(C)(C)c1ccc(S(=O)(=O)Nc2ccc(-c3ccc(NS(=O)(=O)c4ccc(C(C)(C)C)cc4)c(Cl)c3)cc2Cl)cc1`, for which the inhibition is 23%.
Consider `Cc1ccc(/C=C2\SC(=Nc3ccc(F)cc3)NC2=O)o1`, for which the inhibition is 26%.
`COC(=O)c1ccccc1NC(=O)c1cccc(C)c1`: the inhibition is 4%.
For `Cc1ccn2c(-c3csc(Nc4ccc(O)cc4)n3)c(C)nc2c1`, the inhibition was 8%.
With `O=C(N=Nc1c(O)[nH]c2ccc(Br)cc12)C1COc2cc3ccccc3cc2O1` (centres undefined), the inhibition is 4%.
As for `COc1ccc(/C=C2/SC(=S)NC2=O)cc1I`, the figure is 39%.
As for `CCOC(=O)C1=C(C)N=c2s/c(=C\c3ccc(-c4ccc(OC)cc4[N+](=O)[O-])o3)c(=O)n2C1c1ccc(OC)cc1` (centres undefined), the inhibition was 0%.
As to `COc1cc(/C=C2\SC(=S)NC2=O)ccc1OCCOc1ccccc1Cl`, the inhibition is 51% (active).
On to `COc1ccc(OC)c(CNCc2ccc3c(c2)OCO3)c1`, for which the inhibition was 6%.
Regarding `O=C(N/N=C/c1cccc(Cl)c1Cl)c1ccc(O)c(O)c1`, the inhibition is 56% (active).
Take `O=C(Nc1ccc([N+](=O)[O-])cc1)c1ccc(-c2cccc(Cl)c2)o1`: the inhibition was 10%.
With `Cc1ccccc1Nc1ncc(-c2ccc3ccccc3c2)s1`, the inhibition is 22%.
As for `Clc1ccc(-c2nnc3ccc(N4CCOCC4)nn23)cc1`, the inhibition was 9%.
Take `CCOC(=O)C(N)CSC1CC(=O)N(c2ccc(Cl)c(Cl)c2)C1=O` (centres undefined): the inhibition is 7%.
On to `CCNC(=O)c1c(O)c2ccccc2n(C)c1=O`, for which the inhibition is 1%.
Regarding `Cn1c(-c2ccccn2)nc2ccccc21`, the inhibition was 2%.
Take `COc1ccc(-n2nc3cc(C)c(NC(=O)/C=C/c4ccccc4)cc3n2)cc1`: the inhibition is 42%.
The result for `O=C(NC(=S)Nc1ccc(-c2nc3ccccc3s2)c(O)c1)c1cccs1` reads 56% (active); that for `O=C(COc1cc(O)c2c(=O)cc(-c3ccccc3)oc2c1)c1ccccc1`, 3%; that for `OC(COc1ccccc1Cl)Cn1cnc2ccccc21` (centres undefined), 5%.
`COc1ccc(C2CC(=O)C3=C(C2)Nc2ccccc2NC3c2cccc(Cl)c2Cl)cc1OC` (centres undefined): the inhibition was 16%.
As for `Cc1cc(OC(=O)C2CC2)c2c(C)c(Cc3ccccc3)c(=O)oc2c1`, the inhibition is 55% (active).
As for `COc1cc([N+](=O)[O-])ccc1NC(=O)c1cc2ccccc2cc1OC`, the inhibition was 53% (active).
Regarding `Cc1cc(-c2ccc(/C=C3/C(=O)NC(=O)N(Cc4ccco4)C3=O)o2)ccc1Br`, the inhibition is 58% (active).
With `CCCCOC(=O)c1ccc(NC(=O)COc2ccccc2Br)cc1`, the inhibition was 15%.
For the compound `Cc1cc(C)cc(NC(=O)C(C)N2C(=O)c3ccccc3C2=O)c1` (centres undefined), the inhibition is 0%.
In the case of `Cc1ccc(/C=C2/SC(=S)N(CCC(=O)Nc3ccc([N+](=O)[O-])cc3)C2=O)cc1`, the inhibition was 10%.
As for `COc1ccc(/C=C2/SC(=O)N(CNc3ccc(I)cc3)C2=O)cc1`, the inhibition is 6%.
With `CCOC(=O)c1c(C)oc2c1C(=O)C(=O)C(Br)=C2`, the inhibition was 2%.
Take `CC(C)COc1ccc(C(=O)Nc2ccc(-c3nc4ncccc4o3)cc2)cc1`: the inhibition is 8%.
With `CCOc1ccccc1NC(=O)CSCc1ccccc1Cl`, the inhibition is 51% (active).
As for `CN(C)c1ccc(C(c2c[nH]c3ccccc23)c2c[nH]c3ccccc23)cc1`, the inhibition is 23%.
For the compound `COc1ccc(CN2C(=O)NC(=O)/C(=C\C=C\c3ccccc3)C2=O)cc1`, the inhibition is 10%.
Take `COc1ccc(N2C(=O)/C(=C\c3ccc(OC)c(O)c3)SC2=S)cc1`: the inhibition was 4%.
With `CC(=O)Oc1cc(C)cc2oc(=O)c(Cc3ccccc3)c(C)c12`, the inhibition is 23%.
With `COc1ccc(Cc2cnc(NC(=O)c3ccccc3Cl)s2)cc1`, the inhibition is 11%.
As to `O=C(CSc1nc2sc3c(c2c(=O)n1-c1ccc(Cl)cc1)CCCC3)c1ccccc1`, the inhibition is 13%.
In the case of `CCOc1cc(CN2CCCCC2)ccc1OC`, the inhibition was 19%.
`NC(=O)c1cnn2c1NC(c1ccco1)CC2C(F)(F)F` (centres undefined): the inhibition is 0%.
Regarding `COc1ccc(NC(=O)c2c(NC(=O)c3ccco3)sc3c2CCC3)cc1`, the inhibition was 15%.
Take `O=C(O)CCCCCCCCCCN1C(=O)/C(=C/c2ccc(Br)cc2)SC1=S`: the inhibition was 25%.
`COc1cc(C=O)ccc1OCCOc1cccc(C)c1C`: the inhibition is 12%.
Consider `Cc1ccccc1OCCOc1ccccc1/C=c1\sc2nc3ccccc3n2c1=O`, for which the inhibition was 9%.
As for `COCCCNc1ccc2c3c(nc(=O)n2C)-c2ccccc2C(=O)c13`, the figure is 50% (active); as for `O=c1[nH]c(=S)n(-c2ccc(Br)cc2)c(O)c1/C=C1\C=Nc2ccccc21`, 20%; as for `N#CC1=C(N)OC2=C(C(=O)CC(c3ccccc3)C2)C1c1coc2ccccc2c1=O` (centres undefined), 4%.
The result for `O=C1/C(=C/c2cccc(O)c2)SC(=S)N1c1cccc(Cl)c1` reads 19%; that for `CCc1ccccc1N1C(=O)NC(=O)/C(=C\c2ccc(N3CCCCC3)o2)C1=O`, 9%; that for `CCOc1cc(C(=S)N2CCCCC2)cc(I)c1O`, 59% (active).
